Here are results for 13 sequences from PMC4666376, “Characterisation of aptamer–target interactions by branched selection and high-throughput sequencing of SELEX pools”.

The target in the assay is PAI-1 wild type, active (human, UniProt P05121 24-402). Briefly: branched SELEX with high-throughput sequencing; PAI-1 immobilised on polyclonal anti-PAI-1 antibody; HBS (10 mM HEPES pH 7.4, 140 mM NaCl), 2 mM MgCl2, 2 mM CaCl2, 0.1% BSA; RNA pool 100 nM; PAI-1 captured on antibody-coated wells; 45 min; binding temperature not stated (PAI-1 capture at room temperature); high values mean tight binding.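 Also: Pool frequency after one selection round with this target divided by frequency before selection.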 As to conditions: protein: recombinant; tags: N-terminal His6; structured_RNA; 2'-F pyrimidines.
PAI-1 wild type, active, sequence (P05121 24-402): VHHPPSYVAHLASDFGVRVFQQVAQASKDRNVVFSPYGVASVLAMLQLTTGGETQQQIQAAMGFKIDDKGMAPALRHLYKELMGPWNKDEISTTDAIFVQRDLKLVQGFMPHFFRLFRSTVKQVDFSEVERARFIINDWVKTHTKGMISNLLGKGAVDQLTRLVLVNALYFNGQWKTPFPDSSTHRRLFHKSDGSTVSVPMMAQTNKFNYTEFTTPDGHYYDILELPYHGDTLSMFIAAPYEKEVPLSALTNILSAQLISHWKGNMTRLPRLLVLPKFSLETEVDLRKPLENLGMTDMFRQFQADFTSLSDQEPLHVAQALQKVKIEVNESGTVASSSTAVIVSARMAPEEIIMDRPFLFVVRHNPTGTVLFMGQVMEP
Take “GGGGCCACCAACGACAUUUGCGUAAGCAACCUUGGUGUUAUAUUCACCAGAUCGUUGAUAUAAAUAGUGCCCAUGGAUC”: the binding signal was found to be 0.63 enrichment factor.
Under “GGGGCCACCAACGACAUUCGGGACUACGUAGGCGGAUUCGCCGAUUACCCGUUGUUGAUAUAAAUAGUGCCCAUGGAUC” stands 0.7 enrichment factor; under “GGGGCCACCAACGACAUUUGGACUGAAUCCAACCUUAUGCGUAAGCAUAGUUCGUUGAUAUAAAUAGUGCCCAUGGAUC”, 2.2 enrichment factor.
For “GGGGCCACCAACGACAUUGUAGCAUAAUCAACCUGCGACUGUCGUGUGAUAAGGUUGAUAUAAAUAGUGCCCAUGGAUC” the value was 1.02 enrichment factor.
For “GGGGCCACCAACGACAUUUUGAUCAACACAACGUAGGUCUAUGCGACCGAUAGUUGAUAUAAAUAGUGCCCAUGGAUC” the value was 2.02 enrichment factor; for “GGGGCCACCAACGACAUUUACCGUCUGGGUAACCUUGUACGAUAGUACAGUUCGUUGAUAUAAAUAGUGCCCAUGGAUC”, 1.31 enrichment factor; for “GGGGCCACCAACGACAUUGAACCACGUAGGCUCGUUUCUGAGCCGAUCUCGAUGUUGAUAUAAAUAGUGCCCAUGGAUC”, 1.62 enrichment factor.
With “GGGGCCACCAACGACAUUGACUCCUAGUUAUACCGAUUAGGACUUGUAGAUGCGUUGAUAUAAAUAGUGCCCAUGGAUC”, the binding signal is 0.26 enrichment factor.
For “GGGGCCACCAACGACAUUCAACGACCAGUACGUGUGAGGGCGUACAUCAUGUAGUUGAUAUAAAUAGUGCCCAUGGAUC” the value was 0.37 enrichment factor; for “GGGGCCACCAACGACAUUUCACACUGUAAGGCCAUGUGCCGACUAGAAAUUGCGUUGAUAUAAAUAGUGCCCAUGGAUC”, 0.84 enrichment factor.
For “GGGGCCACCAACGACAUUAAGUUCGUCCCGCAUGGUACGAUGCGGGUCUAUGCGUUGAUAUAAAUAGUGCCCAUGGAUC” the value was 6.47 enrichment factor.
Under “GGGGCCACCAACGACAUUGCUGUGCUAAUCGGUCUUCCGACGCAUAUUCGAAUGUUGAUAUAAAUAGUGCCCAUGGAUC” stands 0.63 enrichment factor.
As to “GGGGCCACCAACGACAUUGUACCACGUAGGAUGAAGUCAUCCGAUCACAGUGUUGAUAUAAAUAGUGCCCAUGGAUC”, the binding signal turned out to be 0.87 enrichment factor.
